We go through ten compounds from PubChem BioAssay (NCI).

Compounds without any hit were thinned out: in the full panel of roughly 79,000, 15% have a hit. Values without a mark were called inactive. Activity calls are given as the source filed them. Rule as the data show it: active = growth inhibition above about 70%; inactive = the rest.

Test [1] can be described thus: NCI Yeast Anticancer Drug Screen. Data for the rad50 strain (AID 155).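 Also: 0% = growth of vehicle-only cultures of the same strain.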 Particulars: S. cerevisiae rad50 strain growth inhibition, hits give high values. The gist of the method:
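Readout: growth inhibition relative to vehicle-treated cultures. Compound exposure was carried out in a genetically defined yeast strain deficient in DNA damage repair.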

Test [2] can be described thus: NCI Yeast Anticancer Drug Screen. Data for the mec2-1 strain (AID 157). Particulars: S. cerevisiae mec2-1 strain, hits give high values. The gist of the method: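 Test agents were screened against the mec2-1 yeast strain, with defined DNA repair or cell cycle alteration. Growth was scored as inhibition against vehicle-only controls.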
Test [3] can be described thus: NCI Yeast Anticancer Drug Screen. Data for the sgs1 mgt1 strain (AID 161).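 Also: 0% = growth of cultures given vehicle only.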 Particulars: S. cerevisiae sgs1 mgt1 strain, hits give high values. The gist of the method: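 Mutant yeast exposed to compound; growth scored against vehicle-only wells.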
Test [4] is described as follows: NCI Yeast Anticancer Drug Screen. Data for the cln2 rad14 strain (AID 165).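 Also: 0% = growth equal to vehicle treated cultures.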 Particulars: S. cerevisiae cln2 rad14 strain, hits give high values. The gist of the method: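 Growth of compound-exposed yeast (cln2 rad14 genotype) measured and expressed as inhibition relative to vehicle.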
A short description of test [5]: NCI Yeast Anticancer Drug Screen. Data for the bub3 strain (AID 167). Particulars: S. cerevisiae bub3 mutant strain, hits give high values. The gist of the method:
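Readout: yeast growth inhibition, expressed relative to vehicle-only wells. The test organism is a mutant strain from a panel with lesions in DNA repair or checkpoint genes.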

The nature of test [6]: NCI Yeast Anticancer Drug Screen. Data for the mlh1 rad18 strain (AID 175). Particulars: S. cerevisiae mlh1 rad18 strain growth inhibition, hits give high values. The gist of the method:
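In this whole-cell yeast screen, a strain with altered DNA damage repair is challenged with compound, and its growth is measured against matched vehicle-treated controls.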

The mark [7] stands for this setting: at 5.0 µM (retest, dose inferred, filed as 0.5).
Where [8] appears, read: at 50.0 µM (retest, dose inferred, filed as 5.0).

With `C[C@H]1CC[C@@H]2[C@@H](C)[C@H]3[C@H](C[C@H]4[C@@H]5CC=C6C[C@@H](O)CC[C@]6(C)[C@H]5C[C@H](O)[C@]34C)N2C1`, the growth inhibition was -6% in test [1] (setting [7]); 8% in test [1] (setting [8]); -17.8% in test [1] (at 50.0 µM); 19% in test [2] (setting [7]); -7% in test [2] (setting [8]); -45.2% in test [2] (at 50.0 µM). For the same compound, the growth inhibition in test [3] (setting [7]) is -3%; in test [3] (setting [8]), 0%; in test [3] (at 50.0 µM) it was -7.65%; in test [4] (setting [7]), 16%; in test [4] (setting [8]), -2%; in test [4] (at 50.0 µM) it was 38.9%. In addition, the growth inhibition in test [5] (setting [7]) is 1%; in test [5] (setting [8]) it was -6%; in test [5] (at 50.0 µM), -47.1%; in test [6] (setting [7]) it was 1%; in test [6] (setting [8]) it was 7%; in test [6] (at 50.0 µM) it was 3%.

In the case of `CCCC/C=C1\CCC(CN2CCOCC2)C1=O` (stereo not given), the growth inhibition was 56% in test [1] (setting [7]); 100% (active) in test [1] (setting [8]); 90.5% (active) in test [1] (at 50.0 µM); 39% in test [2] (setting [7]); 100% (active) in test [2] (setting [8]); 92.8% (active) in test [2] (at 50.0 µM). Moreover, the growth inhibition in test [3] (setting [7]) is 43%; in test [3] (setting [8]), 100% (active); in test [3] (at 50.0 µM) it was 91.4% (active); in test [4] (setting [7]), 44%; in test [4] (setting [8]), 98% (active); in test [4] (at 50.0 µM), 90.8% (active). In addition, the growth inhibition in test [5] (setting [7]) was 69%; in test [5] (setting [8]), 100% (active); in test [5] (at 50.0 µM), 91.2% (active); in test [6] (setting [7]), 61%; in test [6] (setting [8]), 98% (active); in test [6] (at 50.0 µM) it was 90.7% (active).

For `COC1/C=C\OC2(C)Oc3c(C)c(O)c4c(c3C2=O)C(=O)C=C(NC(=O)C(C)=C/C=C\C(C)C(O)C(C)C2OC(C)(C)OC(C1C)C2C)C4=O` (stereo not given), the growth inhibition was -4% in test [1] (setting [7]); 93% (active) in test [1] (setting [8]); 28.9% in test [1] (at 50.0 µM); 24% in test [2] (setting [7]); 37% in test [2] (setting [8]); 33.5% in test [2] (at 50.0 µM). Besides, the growth inhibition in test [3] (setting [7]) was 1%; in test [3] (setting [8]), 52%; in test [3] (at 50.0 µM) it was 41.8%; in test [4] (setting [7]), 19%; in test [4] (setting [8]) it was 74% (active); in test [4] (at 50.0 µM), 31.9%. Besides, the growth inhibition in test [5] (setting [7]) is -3%; in test [5] (setting [8]), 93% (active); in test [5] (at 50.0 µM) it was 14.9%; in test [6] (setting [7]) it was 1%; in test [6] (setting [8]), 77% (active); in test [6] (at 50.0 µM), 38.5%.

`O=C(O)/C(=C\c1ccc(Cl)cc1)c1ccc(C(F)(F)F)cc1[N+](=O)[O-]`: the growth inhibition is 11% in test [1] (setting [7]); 76% (active) in test [1] (setting [8]); 94.1% (active) in test [1] (at 50.0 µM); 8% in test [2] (setting [7]); 90% (active) in test [2] (setting [8]); 97.5% (active) in test [2] (at 50.0 µM). For the same compound, the growth inhibition in test [3] (setting [7]) is 0%; in test [3] (setting [8]) it was 91% (active); in test [3] (at 50.0 µM) it was 96% (active); in test [4] (setting [7]), 21%; in test [4] (setting [8]), 84% (active); in test [4] (at 50.0 µM) it was 97.6% (active). In addition, the growth inhibition in test [5] (setting [7]) was 18%; in test [5] (setting [8]), 84% (active); in test [5] (at 50.0 µM) it was 96.8% (active); in test [6] (setting [7]), 25%; in test [6] (setting [8]), 93% (active); in test [6] (at 50.0 µM), 98.2% (active).

As for `CCOC(=O)/C(C)=N/Nc1cc(Cl)ccc1O`, the growth inhibition in test [1] (setting [7]) is 0%; in test [1] (setting [8]), 55%; in test [1] (at 50.0 µM), 95.5% (active); in test [2] (setting [7]) it was 4%; in test [2] (setting [8]), 32%; in test [2] (at 50.0 µM), 94% (active). The growth inhibition was 4% in test [3] (setting [7]); 42% in test [3] (setting [8]); 58% in test [3] (at 50.0 µM); -62% in test [4] (setting [7]); 51% in test [4] (setting [8]); 70.8% (active) in test [4] (at 50.0 µM). Also, the growth inhibition in test [5] (setting [7]) was -6%; in test [5] (setting [8]), -15%; in test [5] (at 50.0 µM) it was 34.5%; in test [6] (setting [7]), 7%; in test [6] (setting [8]) it was 63%; in test [6] (at 50.0 µM), 88.8% (active).

Regarding `CCCCN(c1ccccc1)c1ncnc2c1ncn2C`, the growth inhibition was 1% in test [1] (setting [7]); 83% (active) in test [1] (setting [8]); 89.7% (active) in test [1] (at 50.0 µM); -3% in test [2] (setting [7]); 86% (active) in test [2] (setting [8]); 79.8% (active) in test [2] (at 50.0 µM). The growth inhibition is 0% in test [3] (setting [7]); 86% (active) in test [3] (setting [8]); 89% (active) in test [3] (at 50.0 µM); 0% in test [4] (setting [7]); 76% (active) in test [4] (setting [8]); 74.2% (active) in test [4] (at 50.0 µM). For the same compound, the growth inhibition was 6% in test [5] (setting [7]); 88% (active) in test [5] (setting [8]); 79.2% (active) in test [5] (at 50.0 µM); 5% in test [6] (setting [7]); 89% (active) in test [6] (setting [8]); 89.9% (active) in test [6] (at 50.0 µM).

As to `[O-]/[N+](O)=C\c1ccccn1`, the growth inhibition is -2% in test [1] (setting [7]); -13% in test [1] (setting [8]); 5.75% in test [1] (at 50.0 µM); 2% in test [2] (setting [7]); -8% in test [2] (setting [8]); 6.55% in test [2] (at 50.0 µM). Moreover, the growth inhibition in test [3] (setting [7]) was -5%; in test [3] (setting [8]), -9%; in test [3] (at 50.0 µM), -0.75%; in test [4] (setting [7]), -2%; in test [4] (setting [8]), -10%; in test [4] (at 50.0 µM), -57.6%. In addition, the growth inhibition in test [5] (setting [7]) was 1%; in test [5] (setting [8]), 0%; in test [5] (at 50.0 µM), -8.4%; in test [6] (setting [7]), 0%; in test [6] (setting [8]), -10%; in test [6] (at 50.0 µM), 37.1%.

Regarding `COC(=O)/C=C1/OC(c2ccccc2)=C(C)C1=O`, the growth inhibition in test [1] (setting [7]) was 6%; in test [1] (setting [8]), 6%; in test [1] (at 50.0 µM) it was 30.7%; in test [2] (setting [7]), 18%; in test [2] (setting [8]), 18%; in test [2] (at 50.0 µM), 30.7%. Besides, the growth inhibition in test [3] (setting [7]) was 14%; in test [3] (setting [8]), 14%; in test [3] (at 50.0 µM), 48.9%; in test [4] (setting [7]), -6%; in test [4] (setting [8]), -6%; in test [4] (at 50.0 µM), -7.85%. The growth inhibition in test [5] (setting [7]) is 0%; in test [5] (setting [8]) it was 0%; in test [5] (at 50.0 µM), 5.8%; in test [6] (setting [7]), 8%; in test [6] (setting [8]), 8%; in test [6] (at 50.0 µM), 42.6%.

With `CSC(=S)NN=C(c1ccccn1)c1ccccn1`, the growth inhibition is 78% (active) in test [1] (setting [7]); 96% (active) in test [1] (setting [8]); 94% (active) in test [1] (at 50.0 µM); 24% in test [2] (setting [7]); 31% in test [2] (setting [8]); 97.8% (active) in test [2] (at 50.0 µM). Also, the growth inhibition in test [3] (setting [7]) is 92% (active); in test [3] (setting [8]), 99% (active); in test [3] (at 50.0 µM) it was 85.4% (active); in test [4] (setting [7]), 4%; in test [4] (setting [8]) it was -19%; in test [4] (at 50.0 µM), 91.7% (active). Further, the growth inhibition in test [5] (setting [7]) was -5%; in test [5] (setting [8]), 96% (active); in test [5] (at 50.0 µM), -8.05%; in test [6] (setting [7]), 78% (active); in test [6] (setting [8]), 80% (active); in test [6] (at 50.0 µM), 36%.

Consider `COc1cc(/C=C/C(=O)c2ccc(O)c(OC)c2)ccc1O`, for which the growth inhibition in test [1] (setting [7]) was 20%; in test [1] (setting [8]) it was 38%; in test [1] (at 50.0 µM), 14%; in test [2] (setting [7]), 16%; in test [2] (setting [8]), 29%; in test [2] (at 50.0 µM), 47.8%. Further, the growth inhibition in test [3] (setting [7]) is 9%; in test [3] (setting [8]), 26%; in test [3] (at 50.0 µM) it was 54%; in test [4] (setting [7]), 8%; in test [4] (setting [8]), 27%; in test [4] (at 50.0 µM), 34.2%. The growth inhibition in test [5] (setting [7]) is 17%; in test [5] (setting [8]) it was 67%; in test [5] (at 50.0 µM) it was 56.1%; in test [6] (setting [7]) it was 18%; in test [6] (setting [8]) it was 31%; in test [6] (at 50.0 µM), 6.6%.
